Reference: the supplement of paper PMC9844399
Where a name gives a salt, the structure may show the parent alone.

The compounds below were run on HeLa (assay: nuclear count per well, robust Z-score vs DMSO; higher = more cells (less toxicity)). Conditions: 10 µM; 6 h.
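Wherever MALAT1 nuclear FISH intensity, robust Z-score vs DMSO is given: High-content confocal imaging of branched-DNA amplified FISH in 384-well plates, Hoechst-defined nuclei, score is well value minus plate DMSO median over DMSO robust SD, four wells per compound.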
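Wherever nuclear count per well, robust Z-score vs DMSO is given: Hoechst-stained nuclei counted by automated confocal imaging of four fields per well in 384-well plates, with the robust Z-score based on the per-plate DMSO median and robust SD.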

Structure (SMILES)	nuclear count per well
CC(C)(C)c1cc(O)ccc1O [tert-Butylhydro-quinone (TBHQ)]	-0.589
CN(C)CC/C=C1/c2ccccc2COc2ccc(CC(=O)O)cc21 [Olopatadine]	-0.601
Cc1ccc(C(=O)Nc2ccc(S(=O)(=O)O)c3cc(S(=O)(=O)O)cc(S(=O)(=O)O)c23)cc1NC(=O)c1cccc(NC(=O)Nc2cccc(C(=O)Nc3cc(C(=O)Nc4ccc(S(=O)(=O)O)c5cc(S(=O)(=O)O)cc(S(=O)(=O)O)c45)ccc3C)c2)c1 [Suramin sodium salt]	-0.987
CC(C)C(=O)OCC(=O)[C@@]12O[C@H](C3CCCCC3)O[C@@H]1C[C@H]1[C@@H]3CCC4=CC(=O)C=C[C@]4(C)[C@H]3[C@@H](O)C[C@@]12C [Ciclesonide]	1.13
CC(N)C12CC3CC(CC(C3)C1)C2 (centres undefined)	-0.939
COC(=O)[C@H](Cc1ccccc1)NC(=O)[C@@H](N)CC(=O)O [Aspartame]	0.556
CC1=C(C(=O)O)N2C(=O)[C@@H](NC(=O)[C@H](N)c3ccc(O)cc3)[C@H]2SC1 [Cefadroxil]	0.308
Brc1c(NC2=NCCN2)ccc2nccnc12 [Brimonidine]	0.626
COc1ccc(C=CC(=O)c2c(-c3ccccc3)c3cc(C)ccc3[nH]c2=O)cc1 [Ceranib 1]	-0.0949
O=Nc1c(-c2c(O)[nH]c3ccccc23)[nH]c2ccccc12 [Indirubin-3'-monoxime]	-0.0877
Oc1ccc(Nc2nc(-c3ccc(Cl)cc3)cs2)cc1	-1.99
Cc1ccc(C(=O)c2ccc(CC(=O)O)n2C)cc1 [Tolmetin sodium salt dihydrate]	-0.0228
CC(=O)[C@H]1CC[C@H]2[C@@H]3CCC4=CC(=O)CC[C@]4(C)[C@H]3CC[C@]12C [Progesterone]	0.401
CCCCCCCCCCCCC(O)C(=O)O (centres undefined) [2-Hydroxymyristic acid]	-0.156
Cc1ccccc1N1C(=O)c2cc(S(N)(=O)=O)c(Cl)cc2NC1C (centres undefined) [Metolazone]	0.605
CCN(CC)CCCC(C)Nc1ccnc2cc(Cl)ccc12 (centres undefined) [Chloroquine]	1.17
O=C(O)CN1C(=O)c2cccc3cccc(c23)C1=O [Alrestatin]	0.265

Structure (SMILES)	nuclear count per well
CO[C@H]1/C=C/O[C@@]2(C)Oc3c(C)c(O)c4c(c3C2=O)C2=NC3(CCN(CC(C)C)CC3)NC2=C(NC(=O)/C(C)=C\C=C\[C@H](C)[C@H](O)[C@@H](C)[C@@H](O)[C@@H](C)[C@H](OC(C)=O)[C@@H]1C)C4=O [Rifabutin]	0.397
CCCCCCCCCCCCC/C=C/[C@@H](O)[C@H](CO)NCCCCCCCC [C8 Ceramine]	0.668
CCCCCCCCCCCCCCCC(O)C(N)CO (racemic) [DL-Dihydrosphingosine]	0.229
O=C1CC2(CCCC2)CC(=O)N1CCCCN1CCN(c2ncccn2)CC1	0.271
N=C(N)NC(=O)c1nc(Cl)c(N)nc1N [Amiloride hydrochloride hydrate]	0.329
O=C1NC(=O)C(c2ccccc2[N+](=O)[O-])=C1Nc1ccc(O)c(Cl)c1	-0.894
CNCCCC1c2ccccc2C=Cc2ccccc21	-0.0976
CN/C(=N\c1ccc(C2=NNC(=O)CC2C)cc1)NC#N (centres undefined) [Siguazodan]	0.637
CCCCCC#CCC#CCC#CCC#CCCCC(=O)O [5,8,11,14-Eicosatetraynoic acid]	-0.123
CC(Oc1ccc(O)cc1)(P(=O)(O)O)P(=O)(O)O	0.32
CCCCCCCC/C=C\CCCCCCCC(N)=O [9,10-Octadecenoamide]	0.918
C=CC1=C(C(=O)O)N2C(=O)[C@@H](NC(=O)/C(=N\O)c3csc(N)n3)[C@H]2SC1 [Cefdinir]	1.25
CC(C)[C@H](NC(=O)CNC(=O)OC(C)(C)C)C(=O)N[C@H](C=O)C(C)C	0.605
CO[C@H]1/C=C/O[C@@]2(C)Oc3c(C)c(O)c4c(O)c(c(/C=N/N5CCN(C)CC5)c(O)c4c3C2=O)NC(=O)/C(C)=C\C=C\[C@H](C)[C@H](O)[C@@H](C)[C@@H](O)[C@@H](C)[C@H](OC(C)=O)[C@@H]1C [Rifampin (Rifampicin)]	0.0845
CCCCC/C=C\C\C=C/C=C/C=C/CC(=O)CCCC(=O)O [5-Ketoeicosatetraenoic acid]	-0.142
COC(=O)c1c(C)[nH]c(C)c1C(=O)c1ccccc1Cc1ccccc1	0.495
CCCN(CCC)S(=O)(=O)c1ccc(C(=O)O)cc1 [Probenecid]	-0.73

The compounds below were run on HeLa (assay: MALAT1 nuclear FISH intensity, robust Z-score vs DMSO; higher = more nuclear MALAT1 lncRNA, active = -3 or less). Conditions: 10 µM; 6 h.

Structure (SMILES)	MALAT1 nuclear FISH intensity
CC(C)(C)c1cc(O)ccc1O [tert-Butylhydro-quinone (TBHQ)]	1.52 (inactive)
CN(C)CC/C=C1/c2ccccc2COc2ccc(CC(=O)O)cc21 [Olopatadine]	-0.761 (inactive)
Cc1ccc(C(=O)Nc2ccc(S(=O)(=O)O)c3cc(S(=O)(=O)O)cc(S(=O)(=O)O)c23)cc1NC(=O)c1cccc(NC(=O)Nc2cccc(C(=O)Nc3cc(C(=O)Nc4ccc(S(=O)(=O)O)c5cc(S(=O)(=O)O)cc(S(=O)(=O)O)c45)ccc3C)c2)c1 [Suramin sodium salt]	-0.553 (inactive)
CC(C)C(=O)OCC(=O)[C@@]12O[C@H](C3CCCCC3)O[C@@H]1C[C@H]1[C@@H]3CCC4=CC(=O)C=C[C@]4(C)[C@H]3[C@@H](O)C[C@@]12C [Ciclesonide]	0.494 (inactive)
CC(N)C12CC3CC(CC(C3)C1)C2 (centres undefined)	-1.27 (inactive)
COC(=O)[C@H](Cc1ccccc1)NC(=O)[C@@H](N)CC(=O)O [Aspartame]	-0.517 (inactive)
CC1=C(C(=O)O)N2C(=O)[C@@H](NC(=O)[C@H](N)c3ccc(O)cc3)[C@H]2SC1 [Cefadroxil]	1.28 (inactive)
Brc1c(NC2=NCCN2)ccc2nccnc12 [Brimonidine]	-1.1 (inactive)
COc1ccc(C=CC(=O)c2c(-c3ccccc3)c3cc(C)ccc3[nH]c2=O)cc1 [Ceranib 1]	-1.06 (inactive)
O=Nc1c(-c2c(O)[nH]c3ccccc23)[nH]c2ccccc12 [Indirubin-3'-monoxime]	-2.22 (inactive)
Oc1ccc(Nc2nc(-c3ccc(Cl)cc3)cs2)cc1	-1.04 (inactive)
Cc1ccc(C(=O)c2ccc(CC(=O)O)n2C)cc1 [Tolmetin sodium salt dihydrate]	0.62 (inactive)
CC(=O)[C@H]1CC[C@H]2[C@@H]3CCC4=CC(=O)CC[C@]4(C)[C@H]3CC[C@]12C [Progesterone]	-1.26 (inactive)
CCCCCCCCCCCCC(O)C(=O)O (centres undefined) [2-Hydroxymyristic acid]	0.384 (inactive)
Cc1ccccc1N1C(=O)c2cc(S(N)(=O)=O)c(Cl)cc2NC1C (centres undefined) [Metolazone]	0.0717 (inactive)
CCN(CC)CCCC(C)Nc1ccnc2cc(Cl)ccc12 (centres undefined) [Chloroquine]	0.282 (inactive)
O=C(O)CN1C(=O)c2cccc3cccc(c23)C1=O [Alrestatin]	-1.51 (inactive)

Structure (SMILES)	MALAT1 nuclear FISH intensity
CO[C@H]1/C=C/O[C@@]2(C)Oc3c(C)c(O)c4c(c3C2=O)C2=NC3(CCN(CC(C)C)CC3)NC2=C(NC(=O)/C(C)=C\C=C\[C@H](C)[C@H](O)[C@@H](C)[C@@H](O)[C@@H](C)[C@H](OC(C)=O)[C@@H]1C)C4=O [Rifabutin]	-0.00159 (inactive)
CCCCCCCCCCCCC/C=C/[C@@H](O)[C@H](CO)NCCCCCCCC [C8 Ceramine]	-0.263 (inactive)
CCCCCCCCCCCCCCCC(O)C(N)CO (racemic) [DL-Dihydrosphingosine]	1.32 (inactive)
O=C1CC2(CCCC2)CC(=O)N1CCCCN1CCN(c2ncccn2)CC1	-0.239 (inactive)
N=C(N)NC(=O)c1nc(Cl)c(N)nc1N [Amiloride hydrochloride hydrate]	-2.13 (inactive)
O=C1NC(=O)C(c2ccccc2[N+](=O)[O-])=C1Nc1ccc(O)c(Cl)c1	-1.18 (inactive)
CNCCCC1c2ccccc2C=Cc2ccccc21	-0.833 (inactive)
CN/C(=N\c1ccc(C2=NNC(=O)CC2C)cc1)NC#N (centres undefined) [Siguazodan]	-0.726 (inactive)
CCCCCC#CCC#CCC#CCC#CCCCC(=O)O [5,8,11,14-Eicosatetraynoic acid]	-0.86 (inactive)
CC(Oc1ccc(O)cc1)(P(=O)(O)O)P(=O)(O)O	-1.23 (inactive)
CCCCCCCC/C=C\CCCCCCCC(N)=O [9,10-Octadecenoamide]	-1.63 (inactive)
C=CC1=C(C(=O)O)N2C(=O)[C@@H](NC(=O)/C(=N\O)c3csc(N)n3)[C@H]2SC1 [Cefdinir]	-0.0396 (inactive)
CC(C)[C@H](NC(=O)CNC(=O)OC(C)(C)C)C(=O)N[C@H](C=O)C(C)C	-0.412 (inactive)
CO[C@H]1/C=C/O[C@@]2(C)Oc3c(C)c(O)c4c(O)c(c(/C=N/N5CCN(C)CC5)c(O)c4c3C2=O)NC(=O)/C(C)=C\C=C\[C@H](C)[C@H](O)[C@@H](C)[C@@H](O)[C@@H](C)[C@H](OC(C)=O)[C@@H]1C [Rifampin (Rifampicin)]	0.793 (inactive)
CCCCC/C=C\C\C=C/C=C/C=C/CC(=O)CCCC(=O)O [5-Ketoeicosatetraenoic acid]	-1.29 (inactive)
COC(=O)c1c(C)[nH]c(C)c1C(=O)c1ccccc1Cc1ccccc1	1.4 (inactive)
CCCN(CCC)S(=O)(=O)c1ccc(C(=O)O)cc1 [Probenecid]	0.389 (inactive)
